Screens from PubChem.
Six1-Eya2 blk: Six1/Eya2 interaction inhibition. AlphaScreen GST-Six1/His-Eya2 binding, biochemical; active compounds read low. activity change, % (concentration not given with the values). actives 0.56% (n = 360,000). AID 651725; in the data active means activity change below about -65%; inconclusive means mostly about -30% to -63%; further: on the % scale 0 is the no-effect control and ±100 the full control effect
Target sequence (O00167 whole entry, looked up): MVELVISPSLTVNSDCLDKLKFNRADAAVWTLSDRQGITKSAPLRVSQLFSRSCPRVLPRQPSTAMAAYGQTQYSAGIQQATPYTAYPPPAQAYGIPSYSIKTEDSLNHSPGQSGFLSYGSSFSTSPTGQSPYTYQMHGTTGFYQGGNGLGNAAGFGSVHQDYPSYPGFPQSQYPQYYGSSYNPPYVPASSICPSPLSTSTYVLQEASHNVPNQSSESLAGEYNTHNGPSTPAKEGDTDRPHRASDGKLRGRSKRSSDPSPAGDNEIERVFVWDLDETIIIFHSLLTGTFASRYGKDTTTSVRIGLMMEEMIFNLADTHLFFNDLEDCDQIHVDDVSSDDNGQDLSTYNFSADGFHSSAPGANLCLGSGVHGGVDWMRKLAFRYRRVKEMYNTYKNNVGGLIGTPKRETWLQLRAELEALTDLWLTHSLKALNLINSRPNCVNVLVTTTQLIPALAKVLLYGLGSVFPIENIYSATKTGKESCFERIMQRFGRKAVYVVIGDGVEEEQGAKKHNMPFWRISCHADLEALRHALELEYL
Target sequence (Q15475 whole entry, looked up): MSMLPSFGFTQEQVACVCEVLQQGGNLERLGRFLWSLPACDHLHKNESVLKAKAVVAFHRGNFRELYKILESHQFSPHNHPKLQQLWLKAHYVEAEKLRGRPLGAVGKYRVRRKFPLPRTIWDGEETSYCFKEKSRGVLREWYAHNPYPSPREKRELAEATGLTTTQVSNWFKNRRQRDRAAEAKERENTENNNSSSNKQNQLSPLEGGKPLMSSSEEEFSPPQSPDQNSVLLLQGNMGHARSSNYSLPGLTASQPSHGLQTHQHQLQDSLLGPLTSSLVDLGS
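Six1/Eya2 binding was read as AlphaScreen signal after compounds were pinned into GST-Six1 plus His-tagged Eya2 (5X stock 250/500 nM) in pH 8.0 Tris/NaCl/TCEP buffer, beads added, then incubated 1 h, 37 C, dark.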
BAZ2B block: inhibitors of human BAZ2B bromodomain; Q9UIF8; AlphaScreen BAZ2B-H3K14Ac peptide displacement; Potency, µM (titrated, usually from 114 µM), for the others: top-dose activity change, negative = inhibition, usual class: inhibitors; actives 4.4% (n = 360,000); AID 504333; further: potency means the concentration at half of the fitted maximal effect; on the % scale 0 is the no-effect control and ±100 the full control effect; nearly all actives have a fitted effect of over 60% in size
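AlphaScreen displacement of biotin-H3(5-23)K14Ac peptide (50 nM final) from BAZ2B (50 nM final) in PBS pH 7.4, 0.01% Tween-20; complex preformed 30 min RT, then compounds (top 110 uM) 30 min RT, beads 20 min dark.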
JMJD2A Tudor: inhibitors of human JMJD2A Tudor domain. AlphaScreen JMJD2A-Tudor / H3K4me3 peptide binding. Potency, µM (series often up to 114 µM), for the others: top-dose activity change, negative = inhibition, most hits filed as inhibitors. actives 4.4% (n = 390,000). AID 504339; further: potency means the concentration at half of the fitted maximal effect; on the % scale 0 is the no-effect control and ±100 the full control effect; nearly all actives have a fitted effect of over 50% in size
CtBP-E1A blk: blocks the CtBP interaction with E1A; AlphaScreen GST-E1A/His-CtBP binding, 1536-well; active compounds read low; activity change, % (no concentration beside the values); actives 0.49% (n = 340,000); in the data active means activity change below about -65%; inconclusive means mostly about -30% to -63%; further: on the % scale 0 is the no-effect control and ±100 the full control effect
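Steps: dispense buffer (Tris pH 8.0, NaCl 300 mM, TCEP 1 mM, BSA, Tween 20); add 5X protein mix (GST-E1A, His-CtBP, 125 nM each); pin 23 nL compound; 2 h at 37 °C, dark; add 5X beads (50 ug/mL); 1 h; read.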
HP1b binding inh: HP1-beta chromodomain-methylated histone interaction inhibition; P83916; AlphaScreen HP1-beta / biotin-H3K9me3 peptide binding; Potency, µM (series often up to 114 µM), for inactives: at the highest dose activity change, negative = inhibition, most hits filed as inhibitors; actives 0.56% (n = 390,000); further: potency means the concentration at half of the fitted maximal effect; nearly all actives have a fitted effect of over 70% in size
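AlphaScreen: HP1-beta (50 nM) preformed 30 min with biotin-H3(1-18)K9me3 peptide (50 nM) in PBS pH 7.4, 0.01% Tween-20. Compound added for 30 min at RT, then streptavidin donor/nickel chelate acceptor beads (10 ug/mL) for 30 min.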
G9a inh: blocks human histone lysine methyltransferase G9a; G9a H3K9 monomethylation, AlphaScreen, 2 h; Potency, µM (series often up to 102 µM), for inactives: at the top dose activity, negative = inhibition, most hits filed as inhibitors; actives 8.8% (n = 350,000); further: potency means the concentration at half of the fitted maximal effect; on the % scale 0 is the no-effect control and ±100 the full control effect; nearly all actives have a fitted effect of over 75% in size
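G9a (20 nM) preincubated 15 min RT with compounds, then 500 nM biotinylated H3K9 peptide and 20 uM SAM added; 2 h RT reaction. Monomethyl-H3K9 product detected by AlphaScreen with anti-H3K9me1 antibody, streptavidin donor and anti-rabbit IgG acceptor beads.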
* hit, by the source's call; ? = inconclusive; . = no result shown; [ ] = dose if it differs, or a comment. This is a sample that favours compounds with a hit; in the whole collection about 10% have one here. Unless noted, the call rests on the fitted dose curve; in most records, active means well fitted inhibition curve with a large enough effect; inconclusive means small, poorly fitted or top-dose-only effect; inactive means no such curve, though single readings can be large or run the other way.

SMILES | Six1-Eya2 blk | BAZ2B block | JMJD2A Tudor | CtBP-E1A blk | HP1b binding inh | G9a inh
CC(C)CN(C(=O)COC(=O)c1ccc2c(c1)OCO2)c1c(N)n(Cc2ccccc2)c(=O)[nH]c1=O | 4.3 | -3.3% | -6.2% | -1.8 | 8.3% | 5.2%[0.501 µM]
CN1CCN(c2ncc3nc(-c4cccc(C#N)c4)c(=O)n(Cc4ccc(F)cc4)c3n2)CC1 | . | . | . | . | . | -42.4%[0.501 µM]
C(=N\Nc1nc2ccccc2s1)/c1ccccn1 | -73.0* | -22.2% | ? | -85.9* | ? | -3.0%
O=C(NC(=S)Nc1ccc(N2CCOCC2)cc1)c1cccc(Cl)c1Cl | 0.2 | ? | -16.6% | 3.1 | 31.9% | .
Cc1c(NC(=O)Oc2ccccc2)sc(=S)n1C | -2.5 | ? | -30.8% | 4.2 | -13.6% | 44.7µM*
CCN(CC)c1ccc(CNc2ccc3c(c2)ncn3C(C)(C)C)cc1 | -25.3 | 11.2µM* | 14.1µM* | -21.6 | ? | 14.1µM*
Cc1cc(C(=O)CCl)c(C)n1-c1cccc(S(=O)(=O)N2CCOCC2)c1 | -68.5* | ? | -8.6% | -91.4* | -8.7% | ?
O=Cc1cc([N+](=O)[O-])ccc1N1CCN(Cc2ccc3c(c2)OCO3)CC1 | -12.2 | ? | ? | -7.0 | 6.8% | 44.7µM*
CCOc1cc(/C=C2\NC(=O)NC2=O)ccc1OC(C)C(=O)O (configuration not stated) | 0.3 | 1.9% | -4.1% | 12.3 | 51.5% | 14.5%
O=C(NNC(=S)Nc1cccc(C(F)(F)F)c1)c1ccccc1Cl | -5.8 | -16.9% | -28.5% | -12.7 | -13.3% | 3.16µM*
O=[N+]([O-])c1ccccc1-c1ccc(C(=S)N2CCCC2)o1 | -13.1 | 39.8µM* | 56.2µM* | 0.0 | ? | 10µM*
O=C1NCN(c2ccccc2)C12CCN(CCCC(c1ccc(F)cc1)c1ccc(F)cc1)CC2 | 0.0 | ? | 39.8µM* | -22.0 | -30.7% | 10µM*
CCn1c(C)nc2cc(C(=O)N/N=C/c3cccc(O)c3O)ccc21 | -80.4* | 79.4µM* | 79.4µM* | -93.8* | 31.1% | -31.5%
CC(=O)Nc1ccc(NC(=O)C(C)OC(=O)c2cccc(S(=O)(=O)N3CCCCC3)c2)cc1 (configuration not stated) | -0.1 | -11.2% | -8.0% | 5.1 | 22.7% | ?
CN1CCO/C1=C(\C(Cl)=C(Cl)Cl)[N+](=O)[O-] | -1.3 | 50.1µM* | 56.2µM* | -4.6 | 23.2% | 20µM*
N#Cc1cccc(NC(=O)N2CCC3(CC2)CCN(C(=O)c2ccco2)CC3)c1 | . | . | . | . | . | 4.2%[12.7 µM]
CS(=O)(=O)Nc1ccc(C(=O)N2CCN(c3ccccc3)CC2)cc1 | -0.4 | 2.9% | -4.0% | 9.3 | 36.8% | 0.8%
COc1ccc(-n2c(SCC(=O)NCc3ccc(F)cc3)nc3c([nH]c4ccccc43)c2=O)cc1 | . | -0.5% | -0.6% | . | 26.2%[57 µM] | 3.8%[59 µM]
CCOC(=O)c1c(NC(=O)Cn2cnc3scc(-c4ccc(C)cc4)c3c2=O)sc(C)c1C | -0.3 | -9.9% | -22.4% | -17.0 | 1.3% | -2.7%[59 µM]
CC(C)C[C@@H](CN)NC(=O)c1nc[nH]c1C(=O)N[C@@H](CC(=O)O)C(=O)CNC[C@H](C)NC(=O)c1nc[nH]c1C(=O)N[C@@H](CC(=O)O)C(=O)O | -25.0 | . | 89.1µM* | -25.4 | 89.4% | .
COc1ccc(C(=O)NC(=S)N2CC(C)OC(C)C2)cc1OC (configuration not stated) | 1.0 | ? | -10.6% | 0.0 | 40.7% | .
COc1ccc(C(CNC(=O)c2cccc(N(C)C)c2)N2CCCC2)cc1 (configuration not stated) | -29.7 | 50.1µM* | 44.7µM* | -22.2 | -26.8% | ?
CC1OC1c1ccc(-c2ccc(C3OC3C)cc2)cc1 (configuration not stated) | -14.6 | . | -9.0% | -86.5* | -26.5% | .
COc1ccc(C2=NC(C)(C)N(CC(=O)Nc3ccc(F)c(F)c3)C2=O)cc1 | . | -0.3% | -10.1% | . | 33.2% | -1.1%[59 µM]
CCCC(=O)OCCNc1cc(SCc2ccco2)c2nonc2c1[N+](=O)[O-] | ? | 25.1µM* | ? | -25.1 | ? | 20µM*
SMILES | Six1-Eya2 blk | BAZ2B block | JMJD2A Tudor | CtBP-E1A blk | HP1b binding inh | G9a inh
Oc1ccccc1CN1CCC(C(O)(c2ccccc2)c2ccccc2)CC1 | 4.1 | -37.6% | ? | -3.8 | ? | 8.91µM*
CCOC(=O)N1CCN(c2ccc(O)cc2)CC1 | -2.2 | 8.2% | 35.5µM* | -1.4 | -69.0% | 2.82µM*
Cc1ccc(-c2csc(N/N=C/c3ccco3)n2)cc1 | -25.9 | ? | 50.1µM* | -25.2 | -37.8% | ?
CCOc1ccccc1NC(=S)N1CCN(c2ccc(O)cc2)CC1 | -25.7 | -14.3% | ? | . | -11.3% | 35.5µM*
Cc1c(C(=O)OCC(=O)NCc2ccco2)cccc1[N+](=O)[O-] | -11.8 | 50.1µM* | ? | 4.4 | -13.7% | -38.3%[59 µM]
Cc1ccc(-n2nc(C)cc2NC(=O)c2ccc(C)s2)cc1 | 2.3 | 10.4% | 7.1% | 4.9 | 25.8% | 79.4µM*
CC(=O)Nc1ccc(C(=O)NCCCOC(C)C)cc1 | 3.7 | -25.8% | -14.1% | 6.3 | 34.8% | -0.4%
CCOc1ccc(Cc2nn[nH]n2)cc1 | 14.0 | 5.5% | -12.3%[11.4 µM] | -0.1 | 22.0% | ?
CCn1c(C(C)NC(=O)c2cccs2)n[nH]c1=S (configuration not stated) | 2.5 | -5.1% | 7.08µM* | 14.0 | 8.6% | 12.6µM*
CN(C)c1ccc(C(=S)N2CCOCC2)cc1Br | -3.2 | 5.3% | -15.5% | 2.0 | -22.6% | ?
Cn1nnc(NC(=S)NC(=O)c2cccc3ccccc23)n1 | 4.2 | -37.7% | 2.82µM* | 4.1 | -17.1%[57 µM] | 7.94µM*
COC(=O)COc1ccc2c(c1)O/C(=C\c1ccco1)C2=O | -16.1 | ? | ? | 4.6 | -18.9% | 25.1µM*
Cc1ccccc1-c1ccnc2[nH]n(-c3ccccc3)c(=O)c12 | 1.1 | -14.6% | -16.4% | 8.6 | -14.6% | ?
COc1cc(CNc2ccc(N3CCN(C(C)=O)CC3)cc2)ccc1OCc1ccc(F)cc1 | ? | 22.4µM* | ? | ? | ? | 3.98µM*
COC(=O)N/N=C/c1cn(Cc2ccccc2F)c2ccccc12 | -13.6 | ? | -22.7% | 0.4 | 10.8% | -4.5%[12.7 µM]
